Rtt109 Vps75: inhibitors of C. albicans Rtt109/Vps75 HAT, primary screen, biochemical, ThioGlo CoA-SH fluorescence, plate reader. purified Rtt109/Vps75, 4 h. inhibition, % at 34.9 µM. 330,000 compounds, 0.16% hits;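 active = inhibition of at least 50% in every replicate; inconclusive = best replicate reaches 50% inhibition but some replicates fall short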
Target sequence (Q5AAJ8 whole entry, looked up): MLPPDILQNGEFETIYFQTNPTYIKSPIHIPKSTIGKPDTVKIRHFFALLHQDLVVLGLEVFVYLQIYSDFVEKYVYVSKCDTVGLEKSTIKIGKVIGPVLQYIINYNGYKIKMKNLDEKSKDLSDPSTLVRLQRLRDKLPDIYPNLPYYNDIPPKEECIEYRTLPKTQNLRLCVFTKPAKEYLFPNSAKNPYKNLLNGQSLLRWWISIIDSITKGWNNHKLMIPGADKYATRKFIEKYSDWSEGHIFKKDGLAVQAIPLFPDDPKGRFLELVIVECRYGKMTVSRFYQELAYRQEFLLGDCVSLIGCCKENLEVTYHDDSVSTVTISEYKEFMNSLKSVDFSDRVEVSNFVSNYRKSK
DENV2 CPE: inhibitors of DENV2 cytopathic effect, primary screen, cell-based, plate reader, single concentration. DENV2-infected cells, cytopathic effect rescue. CPE inhibition, % at 9.99 µM. 350,000 compounds, 1.7% hits; in the data active = CPE inhibition above about 20%, passing the limit was not always enough; inconclusive = no clear call, values can overlap the other calls; tested in BHK-21 cells;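 also: 0% = median of neutral control wells and 100% = median of positive control wells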
PglD DTNB: C. jejuni PglD acetyltransferase inhibitors, primary screen, biochemical, DTNB colorimetric, single point. 360,000 compounds, 0.098% hits. UDP-N-acetylbacillosamine N-acetyltransferase PglD (Campylobacter jejuni). AID 602405, 2012. purified PglD enzyme, DTNB colorimetric CoA detection. inhibition, % at 12.5 µM; in the data active = inhibition above about 16%, passing the limit was not always enough; inconclusive = no clear call, values can overlap the other calls
N-glyco inh: increase of ERlucT glycosylation luciferase signal, primary screen, N-linked glycosylation inhibitor project, D54 ERlucT cells, luminescence, set 2 | reporter increase, % at 12.5 µM | AID 588692, 2011 | 360,000 compounds, 0.23% hits | D54 ERlucT glycosylation luciferase reporter, 24 h; percent of 100 nM tunicamycin response;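 active = mean luciferase reporter signal, scaled so untreated is 0 and the glycosylation-blocking control 100, at or above a set limit in every replicate; inconclusive = mean reaches the limit but not every replicate does; inactive = mean below the limit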;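 also: luciferase carries N-glycosylation sites so blocking glycosylation raises the light; 0% = median of neutral control wells and 100% = median of 100 nM tunicamycin wells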
* marks the source's active call; other numbers are inactive results; ? = inconclusive; / = no result shown. This excerpt belongs to a sample that is enriched for hits.

SMILES | Rtt109 Vps75 | DENV2 CPE | PglD DTNB | N-glyco inh
O=C(NCc1ccccc1F)[C@@H]1N[C@@H]2c3ccc(-c4ccccc4F)c(=O)n3C[C@@H]2[C@H]1CO | / | 8 | 9 | /
CC=Cc1ccc2n(c1=O)C[C@H]1[C@H](CO)[C@@H](C(=O)N3CCc4ccccc4C3)N(C(=O)C3CCC3)[C@@H]21 (mixture of isomers) | / | 62* | 5 | /
O=C(NCC[C@H]1CC[C@H](NC(=O)Nc2cc(F)ccc2F)[C@@H](CO)O1)Nc1ccc(Cl)cc1 | / | / | 2 | /
O=C(Nc1ccc2c(c1)[C@@H]1C[C@H](CC(=O)N3CCc4ccccc4C3)O[C@@H](CO)[C@@H]1O2)NC1CCCC1 | / | 2 | 4 | /
O=C1NC[C@H](Cc2ccccc2)N(C[C@H]2CCCN2C[C@H](Cc2ccccc2)N2C[C@H](Cc3ccc(O)cc3)N(CCc3ccccc3)C(=O)C2=O)C1=O | -4 | -9 | -3 | 37*
CC(C)NC(=O)N1[C@H](C(=O)N2CCC(Cc3ccccc3)CC2)[C@@H](CO)[C@@H]2Cn3c(cccc3=O)[C@@H]21 | / | 26* | 6 | /
CCC(C)c1ccc(NC(=O)NCCN2CCCCC2)cc1 (stereo not drawn) | 6 | 30* | -1 | 0
Cc1ccc(S(=O)(=O)N(C)C[C@@H]2Oc3ccc(NC(=O)NC4CCCCC4)cc3CC(=O)N([C@@H](C)CO)C[C@@H]2C)cc1 | / | 35* | -5 | /
C[C@@H]1CCCCO[C@H](CN(C)CC2CC2)[C@H](C)CN([C@H](C)CO)C(=O)c2cc(NC(=O)NC3CCCCC3)ccc2O1 | / | -12 | / | /
CCCC(=O)N1CC2(CCN(C(=O)C3CCC3)CC2)c2c(n(C)c3cc(OC)ccc23)[C@@H]1CO | / | 22* | / | /
CC(=O)Nc1nc(-c2ccccc2)c(-c2ccccc2)o1 | 59* | 6 | / | 3
COc1ccc(NC(=O)Nc2ccc3c(c2)C(=O)N([C@H](C)CO)C[C@H](C)[C@H](CN(C)Cc2ccccc2)OCCCC[C@H](C)O3)cc1 | / | 17 | 2 | /
CCCc1nc2ccc(C(=O)OC)cn2c1Cc1ccccc1OC | / | 0 | / | /
COc1cc(NC(=O)CSc2c3c(nc4ccccc24)CCC3)cc(OC)c1OC | 28 | 70* | 0 | -2
C[C@@H]1CN([C@@H](C)CO)S(=O)(=O)c2ccc(/C=C/c3ccccc3)cc2O[C@@H]1CN(C)C(=O)NC1CCCC1 | / | 8 | 44 | /
C[C@@H]1CN([C@H](C)CO)C(=O)c2cc(NC(=O)C3CCCCC3)ccc2O[C@@H](C)CCCCO[C@@H]1CN(C)C(=O)c1ccccc1 | / | 20 | -3 | /
CCCn1c(N)c(C(=O)CN(C)CC(=O)Nc2ccc(C)cc2)c(=O)[nH]c1=O | -10 | -3 | 1 | -1
COc1ccc2c(c1)CC/C(=C/c1ccccn1)C2=O | 0 | -2 | 2 | 6
COc1ccccc1/C=N/NC(=O)c1cc2c(OC)c(OC)ccc2[nH]1 | 0 | 8 | -1 | 34*
C[C@@H]1CN([C@H](C)CO)C(=O)c2cc(-c3ccncc3)cnc2O[C@@H]1CN(C)S(=O)(=O)c1ccccc1 | / | 3 | 0 | /
C[C@@H]1CN([C@H](C)CO)C(=O)c2cc(-c3ccccc3F)cnc2O[C@H]1CN(C)Cc1ccc(F)cc1 | / | 29* | 3 | /
CCCNC(=O)C[C@H]1C[C@@H]2c3cc(NS(=O)(=O)c4ccc(OC)cc4)ccc3O[C@@H]2[C@H](CO)O1 | / | 0 | -1 | /
C[C@H](CO)N1C[C@H](C)[C@@H](CN(C)C(=O)Nc2ccccc2)Oc2cc(C#CC3(O)CCCC3)ccc2S1(=O)=O | / | ? | 0 | /
O=C(Nc1ccc(Cl)c(Cl)c1)N[C@@H]1CC[C@H](CCn2cc(C3CCCC3)nn2)O[C@@H]1CO | / | 28* | / | /
CCC(=O)Nc1ccc2c(c1)OC[C@H](C)N(C(=O)c1ccccc1F)C[C@H](C)[C@@H](OC)CN(C)C2=O | / | 22* | -3 | /
SMILES | Rtt109 Vps75 | DENV2 CPE | PglD DTNB | N-glyco inh
CO[C@@H]1CC[C@H]2CCOc3ccc(C#N)cc3C(=O)N(C)C[C@@H](OC)[C@@H](C)C(=O)N(C)C[C@H]1O2 | / | -2 | 4 | /
Cc1ccc(S(=O)(=O)Nc2ccc3c(c2)CC(=O)N([C@H](C)CO)C[C@@H](C)[C@@H](CN(C)S(=O)(=O)c2ccc(C)cc2)O3)cc1 | / | -2 | 1 | /
CN(C)N1C(N)=C(C#N)C(c2ccccc2)C2=C1CC(C)(C)CC2=O (stereo not drawn) | 2 | 46* | / | 1
CC(=O)N(C)C[C@H]1Oc2cc(-c3ccccc3)ccc2S(=O)(=O)N([C@@H](C)CO)C[C@@H]1C | / | 33* | 1 | /
C[C@@H]1CN([C@H](C)CO)C(=O)c2cccc(NS(=O)(=O)c3cccs3)c2O[C@@H]1CN(C)Cc1ccc(-c2ccccc2)cc1 | / | -5 | -5 | /
COCCNC(=O)C[C@@H]1CC[C@H]2[C@@H](COC[C@H](O)CN2Cc2ccc(Cl)c(Cl)c2)O1 | / | -2 | 2 | /
COc1ccc(OC)c(NC(=O)CCNS(=O)(=O)c2cccs2)c1 | -10 | / | 2 | -1
CCOC(=O)C1CCN(C(=O)c2cccc(Cl)c2)CC1 | 0 | / | -11 | 0
C[C@H](CO)N1C[C@H](C)[C@H](CN(C)CC2CCCCC2)OCCCC[C@H](C)Oc2ccc(NC(=O)C3CCCCC3)cc2C1=O | / | 23* | 0 | /
COc1ccc2c3c([nH]c2c1)[C@@H](CO)N(Cc1nccs1)CC31CCN(Cc2nccs2)CC1 | / | -6 | / | /
CC(C)=CCOc1c2ccoc2cc2oc(=O)ccc12 | -5 | 125* | 2 | -1
Cc1ccc(S(=O)(=O)N(C)C[C@@H]2OCCCC[C@H](C)Oc3ccc(NS(=O)(=O)c4c(C)noc4C)cc3C(=O)N([C@@H](C)CO)C[C@H]2C)cc1 | / | -3 | -1 | /
Cc1cc(Cn2nc(C(=O)NCC3CC3)cc2-c2ccccc2)on1 | 1 | 22* | 5 | -1
C[C@H](CO)N1C[C@H](C)[C@H](CN(C)Cc2ccncc2)Oc2ccc(NC(=O)Cn3cnnn3)cc2CC1=O | / | 23* | -11 | /
C[C@H](O)C#Cc1ccc([C@H]2[C@@H](CO)N3CCCCN(CC4CC4)C[C@H]23)cc1 | / | 23* | -1 | /

Screening results as filed in PubChem.
